From PubChem BioAssay (NCI)
Compounds without any hit were thinned out: in the full panel of roughly 83,000, 20% have a hit.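 Compound tested at a single concentration for 48 hours in 96-well plates; a percent growth value below 10 was scored as active.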 A number with no mark means an inactive call. Activity calls are given as the source filed them.

Columns and labels:
Experiment in all cases: NCI-60 one-dose screen, 48 h (100 = growth as untreated, 0 = no growth, -100 = all killed)
Conditions in all cases: 10 µM unless noted
EKVX NSCLC = tested on: EKVX NSCLC
SN12C renal = tested on: SN12C renal
UO-31 renal = tested on: UO-31 renal
TK-10 renal = tested on: TK-10 renal
ACHN renal = tested on: ACHN renal
CAKI-1 renal = tested on: CAKI-1 renal
A498 renal = tested on: A498 renal
CCRF-CEM leukemia = tested on: CCRF-CEM leukemia
MOLT-4 leukemia = tested on: MOLT-4 leukemia
SR leukemia = tested on: SR leukemia

Row | SMILES | growth (EKVX NSCLC) | growth (SN12C renal) | growth (UO-31 renal) | growth (TK-10 renal) | growth (ACHN renal) | growth (CAKI-1 renal) | growth (A498 renal) | growth (CCRF-CEM leukemia) | growth (MOLT-4 leukemia) | growth (SR leukemia)
1 | O=C1/C(=C/c2ccc(O)cc2)COc2ccc(O)cc21 | 106% | 96.7% | 87.5% | 115% | 96.5% | 103% | 103% | 76.7% | 93.7% | 33%
2 | Nc1nc(N)c2c(n1)NC1(C=C(O)c3ccccc31)C1=C(N2)c2ccccc2C1=O (stereo not given) | 113% | 102% | 77.1% | 142% | 96.1% | 83.8% | 109% | 97.3% | 104% | 134%
3 | O=c1c2cc(F)ccc2sc2c(NCCN3CCCC3)nc3ccccc3c12 | 66.2% | 70.4% | 45.3% | 64.8% | 35.6% | 62.8% | 26% | 33.5% | 5.14% (active) | 16.7%
4 | CC(=O)c1ccc(Nc2nc(NCCO)nc(Nc3ccc(Cl)cc3)n2)cc1 | 80.2% | 95.8% | 81.3% | 108% | 87.8% | 92.1% | 72.9% | 89.4% | 83.9% | 64.7%
5 | C=C1C(=O)O[C@H]2[C@H]1CC/C(COC(=O)/C=C\C(=O)O)=C\CC[C@@]1(C)O[C@@H]21 | 102% | 99.1% | 85.2% | 106% | 98% | 100% | 93.5% | 107% | 110% | 114%
6 | O=C(c1nc2ccccc2[nH]1)C1C(c2ccc(F)cc2)C2CC3CCCCC3N2[C@@]12C(=O)Nc1ccc(Cl)cc12 (stereo not given in full) | 39.5% | 52% | 30.9% | 72.9% | 43.1% | 54.8% | 39.8% | 33.3% | 11.4% | 21%
7 | O=C(Nc1ncc(Cc2cccc(C(F)(F)F)c2)s1)C1COc2ccccc2O1 (stereo not given) | 75.5% | 88.8% | 73.7% | 97.1% | 97.4% | 84.2% | 106% | 86.7% | 80.2% | 106%
8 | COc1ccc(N2C(=O)CC(c3cc(OC)c(OC)c(OC)c3)C3C2=NC(=O)N3C)cc1 (stereo not given) | 102% | 102% | 89.9% | 103% | 106% | 95.1% | 102% | 109% | 114% | 126%
9 | CC/C=C\C[C@H](O)C/C=C1/C(=O)C=C[C@@H]1C/C=C\CCCC(=O)OCCS(=O)(=O)c1ccccc1 | 104% | 37.3% | 70.4% | 104% | 86.3% | 65.4% | 115% | 5.02% (active) | 8.02% (active) | 8.55% (active)
10 | COc1cc(C2C3=C(COC3=O)N(CCO)c3cc4c(cc32)CCC4)cc(OC)c1O (stereo not given) | 34.3% | 33.5% | 49.7% | 45% | 42.8% | 21.1% | 17.2% | 17.2% | 20.6% | 33.1%
11 | COc1ccc(C2=Nn3c(NN)nnc3SC2)cc1 | 118% | 101% | 84.5% | 97.5% | 103% | 89.7% | 84.6% | 95.1% | 83% | 75.8%
12 | COc1ccc(/C=C2\CCC/C(=C\c3ccc(OC)c(OC)c3)C2=O)cc1OC | 25.9% | 8.6% (active) | 19.3% | 7.6% (active) | 8.29% (active) | 3.35% (active) | 35.5% | 5.72% (active) | 6.9% (active) | 14.3%
13 | COC(=O)/C(CCC=C(C)C)=C1\[C@@H](OC(C)=O)C[C@@]2(C)[C@H]1C[C@@H](O)[C@H]1[C@@]3(C)CC[C@H](NCc4ccccc4)[C@@H](C)[C@@H]3CC[C@@]12C | 63% | 75.6% | 47.5% | 111% | 79.2% | 72.5% | 98.1% | 50.9% | 28.1% | 0.245% (active)
14 | COc1ccc(C2C3=C(COC3=O)N(CCO)c3cc4c(cc32)OCCO4)cc1 (stereo not given) | 121% | 95.4% | 101% | 91.6% | 96.5% | 80.8% | 93.7% | 89.3% | 81.9% | 31.6%
15 | CN(O)c1nc(N(C)O)nc(N2CCOCC2)n1 | 5.22% (active) | 53.7% | 12.7% | 16.3% | 17.5% | -11.2% (active) | 89.6% | 5.09% (active) | 22.1% | 55.6%
16 | Cc1ccc(C2CC(c3ccc(Nc4nc(NCCO)nc(Nc5ccc(Cl)cc5)n4)cc3)=NN2c2cc(Cl)cc(Cl)c2)cc1 (stereo not given) | 82.7% | 96.4% | 70.4% | 113% | 95.3% | 73.5% | 79.1% | 96.8% | 93.7% | 107%
17 | Cc1nc(Nc2ccccn2)sc1C(=O)/C=C/c1ccc(Cl)cc1 | 27.8% | 32% | 28.6% | 61.5% | 23.2% | 27.9% | 6.49% (active) | 17.1% | 17.2% | 15.6%
18 | Cc1ccc(N=NC2C(=O)N(c3ccc(Cl)cc3)N(c3ccc(Cl)cc3)C2=O)cc1 | 94.1% | 96.4% | 73.1% | 132% | 95% | 92.4% | 88.6% | 96.3% | 100% | 120%
19 | O=C(Cn1cc(COc2ncnc3c2cnn3-c2ccccc2)nn1)Nc1ccccn1 | 86.2% | 94.6% | 62.7% | 115% | 91.1% | 86.6% | 78.7% | 96.7% | 89.9% | 101%
20 | COc1cc(C2C3=C(COC3=O)N(CCO)c3cc4c(cc32)OCCO4)cc(OC)c1O (stereo not given) | 41% | 39.8% | 60.3% | 47.4% | 37.2% | 39.8% | 25.5% | 15.5% | 29.7% | 23%
21 | CCOC(=O)c1c2c(n3cccc(Cl)c13)C(=O)c1ncccc1C2=O | 75.7% | 16.6% | 43.9% | 75.6% | 26.4% | 25.8% | 79.3% | 84.2% | 95.8% | 58.3%
22 | COc1cc(C2C(C#N)=C(N)OC3=C2C(=O)c2ccccc2C3=O)cc(OC)c1O (stereo not given) | 78.9% | 47.5% | 36% | 70.1% | 41.2% | 38.8% | -8.45% (active) | 106% | 105% | 38.1%
23 | CC(=O)c1ccc(NC(=O)Nc2ccc(S(=O)(=O)Nc3ccc(Cl)nn3)cc2)cc1 | 99% | 97.9% | 78.5% | 119% | 103% | 93% | 84% | 116% | 104% | 117%
24 | Nc1no[n+]([O-])c1-c1nnc2c(n1)-c1ccccc1C2=O | 63.8% | 15.6% | 37% | 151% | 16% | 72.4% | 91% | 35.5% | 5.49% (active) | 3.68% (active)
